Source: PubChem BioAssay AID624330 (Southern Research Specialized Biocontainment Screening …, 2012)
About 2,100 (0.62%) of roughly 340,000 compounds were called active.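 The calls were made as follows: active = first-screen hits whose inhibition reached a set limit at any dose in the follow-up dose series; inconclusive = inhibition above the set first-screen limit but never retested; inactive = the rest.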 Only a sample is shown. Entries with a potency or affinity are not part of this list.

molecular target: Rac GTPase-activating protein 1 (Homo sapiens) (UniProt Q9H0H5); test: blockers of MgcRacGAP-driven Rac1 GTP hydrolysis – biochemical, ADP Hunter fluorescence, primary and confirmatory, confirmation (AID 624330); conditions: MgcRacGAP-stimulated Rac1 GTP hydrolysis, at 30 µM, stronger effect = higher value, GST-tagged Rac1 F28L mutant substrate;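 also: fluorescence reports GDP produced by GAP-driven GTP hydrolysis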
Sequence (Q9H0H5 whole entry, looked up): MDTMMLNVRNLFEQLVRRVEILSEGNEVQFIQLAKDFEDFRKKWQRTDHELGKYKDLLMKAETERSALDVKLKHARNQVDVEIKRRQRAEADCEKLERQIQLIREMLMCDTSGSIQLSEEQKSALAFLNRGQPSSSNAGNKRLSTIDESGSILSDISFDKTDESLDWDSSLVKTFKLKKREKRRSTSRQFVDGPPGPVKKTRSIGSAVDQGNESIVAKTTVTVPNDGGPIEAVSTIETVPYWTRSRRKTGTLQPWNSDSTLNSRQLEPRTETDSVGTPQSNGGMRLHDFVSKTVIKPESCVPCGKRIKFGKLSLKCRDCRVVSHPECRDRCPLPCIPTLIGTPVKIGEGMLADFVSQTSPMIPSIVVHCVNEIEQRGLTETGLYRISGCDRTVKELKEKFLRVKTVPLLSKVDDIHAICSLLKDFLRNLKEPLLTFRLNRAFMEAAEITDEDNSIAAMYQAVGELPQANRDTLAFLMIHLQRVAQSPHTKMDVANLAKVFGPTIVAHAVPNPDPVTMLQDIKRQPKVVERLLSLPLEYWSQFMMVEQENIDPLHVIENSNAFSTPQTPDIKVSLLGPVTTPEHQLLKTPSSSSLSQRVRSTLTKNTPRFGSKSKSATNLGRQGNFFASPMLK

inhibition, inactive:
COc1cc(/C=C2/C(=N)N3C=CSC3=NC2=O)ccc1OCCCOc1cc(C)ccc1C 4.39%
CCCC1=NN2C(=N)/C(=C\c3ccc(SCc4ccco4)o3)C(=O)N=C2S1 60.1%
C=CCOc1ccc(/C=C2\C(=N)N3N=C(S(=O)(=O)CC)SC3=NC2=O)cc1OC -6.72%
CC1=CN2C(=N)/C(=C/c3ccco3)C(=O)N=C2S1 5.23%
CCOc1cc(/C=C2\C(=N)N3N=C(S(=O)(=O)CC)SC3=NC2=O)ccc1OC(=O)c1ccco1 26.5%
CCC1=NN2C(=N)/C(=C\c3ccc(SCc4ccco4)o3)C(=O)N=C2S1 45.8%
CCOc1cc(/C=C2\C(=N)N3N=C(S(C)(=O)=O)SC3=NC2=O)ccc1OCCOc1cccc(OC)c1 12.1%
CCS(=O)(=O)C1=NN2C(=N)/C(=C\c3ccc(OC(=O)c4ccco4)c(OC)c3)C(=O)N=C2S1 30.5%
CCC(=O)Nc1cc(-c2nn(C)c(=O)c3ccccc23)ccc1N1CCOCC1 1.97%
Cc1csc(SC(C)C(=O)NCc2ccc3c(c2)OCO3)n1 (stereo unspecified) 6%
Cc1ncc(C[n+]2csc(CCOC(=O)C34CC5CC(CC(C5)C3)C4)c2C)c(N)n1 1.84%
CCOc1ccccc1OCC(=O)Nc1cc(S(=O)(=O)N2CCCCC2)ccc1OC 10.7%
Cn1c(Cc2ccccc2)nnc1SCc1nc2ccccc2c(=O)[nH]1 0.95%
COCC(=O)N1CCC(Oc2ccc(C(=O)N(C)Cc3nccs3)cc2)CC1 3.05%
CSc1ccccc1NC(=O)c1cccc(S(=O)(=O)N2CCN(C)CC2)c1 2.55%
C[C@H]1CCCCO[C@@H](CN(C)S(=O)(=O)c2ccc(F)cc2)[C@@H](C)CN([C@@H](C)CO)C(=O)c2cc(NC(=O)Nc3ccc4c(c3)OCO4)ccc2O1 9.48%
CCN(CC)CCCNC(=S)N1CCn2c(nc3ccccc32)C1 6.61%
O=C(NCC1CCCO1)c1cc([N+](=O)[O-])ccc1Cl (stereo unspecified) 2.41%
O=C(CC1CCCC1)NNC(=O)c1ccc(Br)cc1 10.1%
CC1=NN(c2ccc(Cl)c(C(=O)O)c2)C(=O)/C1=C\c1ccc(-c2ccc(C(=O)O)cc2)o1 20.6%
CC1=NN(c2ccc(Br)cc2)C(=O)/C1=C/c1ccc(-c2ccccc2C(=O)O)o1 7.93%
CC1=NOC(=O)/C1=C\c1ccc(-c2cccc(Cl)c2)o1 12.5%
CC1=NOC(=O)/C1=C/c1ccc(-c2ccc(Cl)cc2)o1 13%
CC(=O)NCC1CCCN(Cc2cn(-c3ccccc3)nc2-c2ccc3c(c2)OCO3)C1 (stereo unspecified) -2.78%
O=C(CNC(=O)c1ccco1)N/N=C/c1ccc(O)c([N+](=O)[O-])c1 1.55%
COc1ccc(/C=N/NC(=O)CNC(=O)c2cccs2)cc1 2.55%
COc1cccc(/C=N/NC(=O)CNC(=O)c2ccco2)c1O 13.1%
COc1cc(/C=N/NC(=O)c2cccs2)ccc1O 9.66%
O=S(=O)(c1cccc(S(=O)(=O)N2CCCC2)c1)N1CCCCC1 -4.65%
O=C(COC(=O)/C=C/c1cccc(C(F)(F)F)c1)NC(c1ccccc1)c1ccccc1 -0.08%
Cc1oc2ccccc2c1-c1cn2c(n1)SCC2 18.1%
COC(=O)c1[nH]c(C)c(/C(O)=C2\C(=O)C(=O)N(CCN(C)C)C2c2ccccc2OC)c1C (stereo unspecified) -0.13%
CC(C)(C)OC(=O)NCC(=O)NCC(=O)OCc1ccccc1 4.89%
CC1(c2cccc(Br)c2)NC(=O)N(CC(=O)Nc2ccc3c(c2)OCO3)C1=O (stereo unspecified) 8.04%
NS(=O)(=O)c1ccc(CCNCc2cc(Br)ccc2OCc2ccccc2F)cc1 1.51%
COCC1CCCCN1Cc1cn[nH]c1-c1ccc(OC)cc1OC (stereo unspecified) -6.12%
CC(NC(=O)COC(=O)c1cc(=O)c2ccccc2o1)c1ccccc1 (stereo unspecified) 2.31%
COc1ccc(/C=C/CN2CCC(Oc3ccc(C(=O)N4CCCCC4)cc3)CC2)cc1 7.82%
OCC1(CC2CCCCO2)CCN(C/C=C/c2ccccc2)CC1 (stereo unspecified) 1.66%
COc1ccccc1/C=C/CN1CCC(Oc2ccc(C(=O)N3CCCC3)cc2)CC1 7.28%
COc1cccc(CN2CCC(CO)(CC3CCCCO3)CC2)c1 (stereo unspecified) 10.7%
O=C(NCC1CCCO1)c1ccccc1-c1nc(-c2ccc(Cl)cc2)no1 (stereo unspecified) 10.3%
CC(C)(C)NC(=O)NC(=O)CSc1nnc(-c2ccccc2F)n1N 11.7%
CC1(C)CC(O)C(C(O)c2cccc([N+](=O)[O-])c2)C(C)(C)N1 (stereo unspecified) -4.29%
COC(=O)C1=C(C)N(Cc2ccc(C)cc2)C(=O)/C1=C\c1ccc(O)c(OC)c1 -0.65%
COC(=O)C1=C(C)N(Cc2ccco2)C(=O)/C1=C\c1ccc([N+](=O)[O-])cc1 40.1%
COC(=O)C1=C(C)N(CCc2ccc(OC)c(OC)c2)C(=O)/C1=C\c1ccc(O)cc1 27.5%
CCOc1cc(/C=C2\C(=O)N(Cc3ccc(C)cc3)C(C)=C2C(=O)OC)ccc1O 13.1%
Cc1cccc(C(C)C)c1NC(=O)COC(=O)c1cc2ccccc2oc1=O 4.05%
CCOC(=O)C1CCN(C(=O)Cn2nc(C)n3nc(-c4ccc(OC)cc4)cc3c2=O)CC1 4.91%
CCOC(=O)C(O)(CC(=O)c1ccc(Cl)cc1)C(=O)OCC 3.02%
OCCn1c(-c2ccccc2)csc1=Nc1ccccc1 7.22%
CCn1c(-c2ccccc2)csc1=Nc1ccc(S(=O)(=O)O)cc1 9.33%
CCOC(=O)CC1CCCCN1C(=O)CCCn1nnnc1CN1CCOCC1 (stereo unspecified) 7.71%
O=C(COc1ccc2ccccc2c1)N1CCCC1 7.41%
Cc1cccc(OCC(=O)N2CCN(C(=O)Cc3ccccc3)CC2)c1 8.65%
CCOC(=O)N1CCN(C(=O)COc2ccc([N+](=O)[O-])cc2)CC1 -2.93%
O=C(COc1ccc2ccccc2c1)N1CCN(C(=O)c2cccnc2)CC1 8.31%
Cc1cccc(OCC(=O)N2CCN(C(=O)COc3ccc(Cl)cc3)CC2)c1 9.73%
Cc1ccc(OCC(=O)N2CCN(C(=O)c3ccc([N+](=O)[O-])cc3)CC2)cc1 4.34%
CCn1ccnc1CN(C)C(=O)C1CCC(=O)N(Cc2cccc(C(F)(F)F)c2)C1 (stereo unspecified) 4.11%
COc1cc(NC(=O)COC(=O)CNS(=O)(=O)c2ccc(F)c(F)c2F)cc(OC)c1 9.27%
COc1ccc(-n2nc(C(=O)NCC(=O)NCCN(C)C)c3ccccc3c2=O)c(OC)c1 8.96%
Cc1nn(C)cc1CNC(=O)/C=C/c1cnn(C)c1 -2.3%
O=[N+]([O-])c1ccc(N2CCCCC2)nc1N1CCCCC1 2.43%
O=C(COC(=O)C1CCN(c2ccc(C(F)(F)F)cn2)CC1)NCc1ccccc1 2.35%
CC12CCC(=O)N1C(C(=O)OCC(=O)Nc1ccc(S(N)(=O)=O)cc1)CS2 (stereo unspecified) 0.82%
N#Cc1ccc(-c2csc(NC(=O)c3ccc(N4C(=O)CCC4=O)cc3)n2)cc1 6.12%
CCCCOc1ccc(/C=c2\sc3ncnn3c2=O)cc1 8.68%
O=c1/c(=C/c2cccc3ccccc23)sc2ncnn12 17.9%
CN1CCN(C(=O)CN(C)S(=O)(=O)c2cc(Cl)ccc2Cl)CC1 1.86%
COc1ccccc1CNC(=O)Cc1ccc(C)cc1 4.63%
COc1ccc(CNCC(=O)Nc2ccccc2-n2cccc2)cc1 36.5%
COc1ccccc1CNCc1ccc(C)cc1 7.48%
O=C1CN(C(=O)CNCc2ccccc2)c2ccccc2N1 23.4%
COc1ccccc1CNC(=O)CNC(=O)N1CC(=O)Nc2ccccc21 10.5%
O=C(CNCc1ccco1)Nc1ccccc1-n1cccc1 12.8%
COc1ccccc1CNCC(=O)Nc1ccc(C(F)(F)F)cc1 25%
COc1ccccc1CNCC(=O)Nc1ccc(C#N)cc1 31.8%
O=CNc1ccccc1Oc1ccccc1 8.55%
Cc1ccc(N(C(=O)c2snc(C(N)=O)c2N)C(C(=O)NC2CCCC2)c2ccc(C)o2)cc1 (stereo unspecified) 2.21%
CC(=O)c1ccc(NC(=O)CSc2nnc(C3CC3)n2C)cc1 -6.69%
O=C(CSc1cn(CCNC(=O)c2ccc3ccccc3c2)c2ccccc12)NCc1ccco1 11.1%
CC(C)C(=O)Nc1ccc2c(c1)nc1n2CCSC1 5.79%
Cc1ccccc1OCC(O)CN1CCC(C)CC1 (stereo unspecified) 8.53%
CC1CCN(CC(O)COc2ccc(OCC(O)CN3CCC(C)CC3)cc2)CC1 (stereo unspecified) 15.7%
Cn1ccnc1C(=O)c1cc(SCC(=O)N2CCOCC2)nc2ccccc12 -0.39%
S=C1SC2(CCCCCC2)NC2=C1CCCCC2 8.68%
CCOC(=O)CCSc1nc(C)c2cc(C)ccc2n1 5.59%
Cc1ccc(Oc2coc3cc(OC(=O)c4cccs4)ccc3c2=O)cc1 1.09%
Cc1c(O)ccc2c(=O)c(Oc3ccccc3)coc12 9.78%
